Measurements from PubChem BioAssay.
Calls of active or inactive are those of the source. No rule for the calls is given here.

target: Pantothenate synthetase (Mycobacterium tuberculosis (strain ATCC 25618 / H37Rv)) (UniProt P9WIL5); assay: Recombinant Mtb pantothenate synthetase (PanC) inhibitors, coupled enzyme, confirmatory (AID 375); conditions: coupled enzyme assay; at 10 µM, hits give high values;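 also: 0% = full reaction with vehicle and 100% = no enzyme background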
Sequence (P9WIL5 whole entry, looked up): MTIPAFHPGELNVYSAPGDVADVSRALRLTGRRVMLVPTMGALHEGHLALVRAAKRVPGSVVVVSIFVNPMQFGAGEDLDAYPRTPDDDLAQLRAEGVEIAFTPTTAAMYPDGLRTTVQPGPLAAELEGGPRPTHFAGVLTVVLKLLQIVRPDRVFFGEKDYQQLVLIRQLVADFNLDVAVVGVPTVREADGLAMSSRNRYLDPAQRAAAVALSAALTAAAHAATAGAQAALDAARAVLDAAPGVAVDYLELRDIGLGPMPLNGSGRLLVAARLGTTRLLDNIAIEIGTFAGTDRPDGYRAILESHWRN

SMILES | inhibition
CN(C)c1ccc(/C=C/C(O)=C2/C(=O)N(C)C3(C)CC2c2ccccc2O3)cc1 (stereo not given) | 0% (inactive)
CCCN(CCC)CCCNS(=O)(=O)c1ccc2c(c1)oc(=O)n2C | 0% (inactive)
COc1cccc(-c2cc3nc4c(c(N5CCC6(CC5)OCCO6)n3n2)CCCC4)c1 | 0% (inactive)
CC(C)(C)OC(=O)NCCc1nnc(SCC(=O)c2ccc(Cl)cc2)o1 | 0% (inactive)
CN1CCN(C(=O)CCC(=O)c2ccc(F)cc2)CC1 | 9% (inactive)
CCOC(=O)c1c(C)n(C)c2c(C)cc(O)c(OC(C)=O)c12 | 0% (inactive)
COc1ccc(OC)c(C2CC(=O)NC(SC)=C2C#N)c1 (stereo not given) | 5% (inactive)
C[C@]12CC[C@@H]3c4ccc(O)cc4CC[C@H]3[C@@H]1CCC2=O | 6% (inactive)
O=C(NCCN1CCCCC1)c1ccc(=O)oc1 | 7% (inactive)
CSc1nc2ccccc2c(=O)n1N | 0% (inactive)
Cc1ccc(NC(=O)CC2C(=O)NC3CCCCC3N2C(=O)c2ccc(F)cc2)cc1C (stereo not given) | 4% (inactive)
CC1=C(c2ccc(Cl)cc2)[N+](=O)C(C)(C)N1[O-] | 0% (inactive)
Cc1nc(SCC(=O)NCc2ccco2)c2c(C)c(C)sc2n1 | 5% (inactive)
Cn1cc(C2NC(=O)c3c(sc4c3CCCC4)N2)c2ccccc21 (stereo not given) | 0% (inactive)
N#Cc1ccccc1Cn1c(=O)n(Cc2ccc(C(=O)NCc3ccco3)cc2)c(=O)c2ccccc21 | 0% (inactive)
CC1(C2(O)CC(c3ccccc3)ON2)CCCCC1 (stereo not given) | 2% (inactive)
Cc1cc(=O)oc2ccc(OCC(=O)N3CCC(C)CC3)cc12 | 0% (inactive)
Cc1nc(NC2=NCN(CCN3CCOCC3)CN2)nc2c(C)cccc12 | 0% (inactive)
O=C1C(Cl)=C(N2CCOCC2)C(=O)N1CCc1ccccc1 | 4% (inactive)
CCOC(=O)CCCOC(=O)c1ccc(S(=O)(=O)N(C)C)cc1 | 0% (inactive)

SMILES | inhibition
CC(C)C(OC(=O)c1ccco1)C(=O)NCc1ccccc1 (stereo not given) | 5% (inactive)
O=C1CC(=O)N(Cc2cccs2)C(=O)N1 | 0% (inactive)
O=C(NC1CCCC1)C(NS(=O)(=O)c1cccc2nsnc12)c1ccccc1 (stereo not given) | 7% (inactive)
Cc1ccc(O)c(C(CC(=O)N2CCCC2)c2ccccc2)c1 (stereo not given) | 0% (inactive)
COc1ccc(C(=O)Nc2ccc(S(=O)(=O)Nc3nccnc3OC)cc2)cc1OC | 0% (inactive)
COc1ccccc1NCN1C(=O)CCC1=O | 3% (inactive)
COc1cccc(OCCSc2nnc3sc4ccccc4n23)c1 | 0% (inactive)
CCOC(=O)c1[nH]c(C)c(C(=O)NCc2ccccn2)c1C | 0% (inactive)
CCCc1[nH]nc2c1C(c1cn[nH]c1-c1ccc(F)cc1)C(C#N)=C(N)O2 (stereo not given) | 10% (inactive)
C1COC(NC(C2CC2)C2CC2)=N1 | 4% (inactive)
Cc1cc(N)n2nc(-c3ccccc3)cc2n1 | 0% (inactive)
Cc1cnc(C(=O)NCCc2ccc(S(=O)(=O)NC(=O)NC3CCCCC3)cc2)cn1 | 5% (inactive)
CCOC(=O)c1[nH]c2ccc(Br)cc2c1NC(=O)CNC | 4% (inactive)
C=CCN1C(=O)/C(=C2\SC(N3CCOCC3)=NC2=O)c2cc(Br)ccc21 | 0% (inactive)
CCN(CC)CCCC1(CN)OCCc2ccccc21 (stereo not given) | 0% (inactive)
O=C1CC2CS(=O)(=O)CC2N1c1ccc(Oc2ccccc2)cc1 (stereo not given) | 0% (inactive)
CCOC(=O)N1CCC(N2C(=O)c3ccccc3C2Nc2ccccc2C)CC1 (stereo not given) | 4% (inactive)
Cc1noc(/C=C/N(C)C)c1S(=O)(=O)N1CCCC(C(=O)NC2CCCCC2)C1 (stereo not given) | 8% (inactive)
Cc1cc2ccccc2n1CCNC(=O)c1ccc(S(=O)(=O)N2CCOCC2)cc1 | 4% (inactive)
Cc1ccc(S(=O)(=O)Nc2nc3ccccc3nc2NCc2ccco2)cc1 | 3% (inactive)
